Experimental data as given in ChEMBL document CHEMBL3988442, “University of Dundee, Small-Polar-MMV Screening Library” (2021).
Screen size: about 48,000 compounds; about 13,000 (27%) showed an effect of 50% or more. Some of the results follow.

What follows are molecules tested on Wolbachia pipientis (assay: Anti-Wolbachia Cell-Based Screen). Conditions: 5 µM.
Type: functional
Set-up: scale not given: in the data most compounds retested in dose-response had high values

Row | Compound | Percent Effect [%]
1 | CSCC[C@H](N)C(=O)NCc1cc2n(n1)CCCN(C(=O)C1CCC1)C2 | 51.59
2 | Cc1cnn(CCNCc2csc(-c3ccc4c(c3)OCO4)n2)c1 | -11.61
3 | Cc1cccc2sc(NC(=O)CN3CCCC4(CC3)CNC(=O)O4)nc12 (stereo not given) | -7.394
4 | Cc1nc(C(Cc2ccsc2)NC(=O)CCN2CCOCC2)sc1C (stereo not given) | 158.4
5 | CC(C)CNC(=O)N1CCC2(CCCO2)C1 (stereo not given) | 14.05
6 | COc1ccc(C(=O)N2C[C@@H](CN3CCOCC3)[C@@H](CO)C2)c(C)c1 | -1.833
7 | COC(=O)CCCN(C)C(=O)c1cc(F)cc2[nH]cnc12 | -15.15
8 | Cc1nc(C2CCCN(C(=O)c3ccncc3)C2)c2sccn12 (stereo not given) | 112
9 | Cc1nc(N2CCN(C(=O)c3ccccc3)CC2)c2c(n1)c(C)nn2C | 38.43
10 | Cc1noc(C)c1CN1CCCC1c1nnc2ccccn12 (stereo not given) | 107.8
11 | Cc1cc(C2CCC2)nc(N(C)Cc2ncccc2C)n1 | 22.22
12 | Cc1cccc(CN2C(=O)CCC23CCN(C(=O)c2ccco2)CC3)n1.O=C(O)C(F)(F)F | 108.9
13 | c1ccc(C(Cn2cccn2)Nc2cnccn2)cc1 (stereo not given) | 93.79
14 | N#Cc1cc(F)c(NCCc2ccc(F)cc2)c(F)c1 | -6.207
15 | O=C(NCC1CCCN(Cc2cccc3nonc23)C1)c1ccc[nH]1 (stereo not given) | 22.2
16 | CC(=O)N1CCC2(CCCN(Cc3ccc(Cl)c(C(F)(F)F)c3)C2)C1 (stereo not given) | 5.734
17 | CC(C)n1ccnc1C1CCCN(c2ccccn2)C1 (stereo not given) | 3.899
18 | Cc1oc(C(C)C)cc1C(=O)N1C[C@H]2CC[C@@H]1CN(S(=O)(=O)N(C)C)C2 | 1.683
19 | CC(CN1CCN(C)CC1)NC(=O)c1cc(Cl)c2c(c1)OCO2 (stereo not given) | -52.56
20 | CN(CCCc1cnn(C)c1)Cc1cc2n(n1)CCCN(C)C2 | 94.13
21 | O=C(O)C(F)(F)F.c1cc(CN2CCCn3cnc(COCC4CC4)c3C2)co1 | 3.975
22 | COc1cccc2c1OCC(C(=O)NCCn1nc(C)c(Cl)c1C)C2 (stereo not given) | -38.77
23 | Cc1nc(CN2C[C@@H]3CN(C(=O)c4cnccn4)C[C@@H]3C2=O)cs1 | 9.269
24 | CN(C)C(=O)CN(C)C(=O)c1cnc(Cc2ccc(F)cc2)s1 | -0.8881
25 | CC(C)n1cnc2c1C(C(=O)N(C)C)N(Cc1ccccc1)CC2.O=C(O)C(F)(F)F (stereo not given) | -8.577
